Laboratory results published in a collection of fitness landscapes (doi:10.1126/science.1257360).
The full ranking holds about 140,000 sequences; the median of “enrichment ratio after two sorts for PhoP signalling” is about 0, and the highest 2% start at about 11. The sample holds the highest values, similar sequences and a random draw of the others, so the mix is not that of the screen.

B1: PhoQ; a variant is named by its letters at X, in order, P23837 (parent)
chain: MKKLLRLFFPLSLRVRFLLATAAVVLVLSLAYGMVALIGYSVSFDKTTFRLLRGESNLFYTLAKWENNKLHVELPENIDKQSPTMTLIYDENGQLLWAQRDVPWLMKMIQPDWLKSNGFHEIEADVNDTSLLLSGDHSIQQQLQEVREDDDDAEMTHSVAVNVYPATSRMPKLTIVVVDTIPVELKSSYMVWSWFIYVLSANLLLVIPLLWVAAWWSLRPIEALAKEVRELEEHNRELLNPATTRELTSLVRNLNRLLKSERERYDKYRTTLTDLTHSLKTPLXXLQXXLRSLRSEKMSVSDAEPVMLEQISRISQQIGYYLHRASMRGGTLLSRELHPVAPLLDNLTSALNKVYQRKGVNISLDISPEISFVGEQNDFVEVMGNVLDNACKYCLEFVEISARQTDEHLYIVVEDDGPGIPLSKREVIFDRGQRVDTLRPGQGVGLAVAREITEQYEGKIVAGESMLGGARMEVIFGRQHSAPKDE

Variants of: B1
Assay: enrichment ratio after two sorts for PhoP signalling (ratio (wild type AVST 3.29)); higher = more functional
Conditions: with PhoP (E. coli)

Variant	enrichment ratio
NNDF	≤ 0.25
KDQI	≤ 0.25
WTKG	≤ 0.25
KNQF	≤ 0.25
FFRV	≤ 0.25
IYFT	≤ 0.25
ECCW	≤ 0.25
SVDL	1.56
WHFP	≤ 0.25
TNIV	≤ 0.25
TNMS	4.8
TNMV	12.6
SRGA	≤ 0.25
SEMA	13.6
KYMA	≤ 0.25
KYGA	≤ 0.25
STMA	4.9
SEGA	12
ALVP	≤ 0.25
HAVN	≤ 0.25
FQPY	≤ 0.25
QECD	≤ 0.25
AECV	21.4
AESH	1.31
AEWV	≤ 0.25
AESR	3.86

Variant	enrichment ratio
AECL	20.9
AEPL	≤ 0.25
AESI	25.1
AEES	≤ 0.25
AWCD	≤ 0.25
AECD	17
AEGL	1.47
DTCP	≤ 0.25
FCNA	≤ 0.25
VDPQ	≤ 0.25
GHKH	≤ 0.25
IWMV	≤ 0.25
MRYG	≤ 0.25
VCGI	≤ 0.25
VANS	≤ 0.25
KPRL	≤ 0.25
AECS	39.5
AECA	42.4
AIIF	≤ 0.25
AEIF	18.6
AECK	≤ 0.25
AECQ	30.9
AECP	≤ 0.25
AECI	4.88
AECG	≤ 0.25
ADIF	≤ 0.25

Variant	enrichment ratio
RMEF	≤ 0.25
THRH	≤ 0.25
LFGG	≤ 0.25
SVRY	≤ 0.25
VDCR	≤ 0.25
PYWQ	≤ 0.25
SCCQ	13.2
SCIE	≤ 0.25
SCWM	≤ 0.25
SCIL	0.31
SCNE	≤ 0.25
SCCL	18.7
SCCI	9.92
SCKQ	≤ 0.25
SCCK	14.3
KCCQ	≤ 0.25
SCCE	13.9
SCVL	1.96
QNII	≤ 0.25
YSFC	≤ 0.25
QFDM	≤ 0.25
MRHI	≤ 0.25
SCGL	13.6
SCGG	11.1
KCCG	≤ 0.25
SCNL	0.751

Variant	enrichment ratio
SCTM	17.9
SCRM	≤ 0.25
KYGL	≤ 0.25
SCCG	14.3
SCGM	9.65
IPCK	≤ 0.25
NTGH	≤ 0.25
VHAE	≤ 0.25
RFHG	≤ 0.25
GDAF	≤ 0.25
THIS	≤ 0.25
SATS	14.2
HATY	≤ 0.25
SSDK	≤ 0.25
SSLI	18.9
NNTY	≤ 0.25
AITY	3.48
SATD	≤ 0.25
AHTY	≤ 0.25
SATC	5.33
TMTY	12.9
AETY	16
SFLI	0.615
IYRF	≤ 0.25
VMFP	≤ 0.25
EPNR	≤ 0.25

Variant	enrichment ratio
LVNK	≤ 0.25
AYMN	≤ 0.25
SQGS	7.13
NISG	≤ 0.25
NDHH	≤ 0.25
TQTY	17.5
TSAY	11.6
MMTY	≤ 0.25
SITY	12.7
LCTY	≤ 0.25
KSAY	0.715
TSTY	11.6
FSAY	≤ 0.25
KYTY	≤ 0.25
FQTY	≤ 0.25
DHTY	≤ 0.25
SQTY	8.07
HMAW	≤ 0.25
ILRI	≤ 0.25
DLNY	≤ 0.25
WPQA	≤ 0.25
KATY	≤ 0.25
SETY	15
SATY	12.7
NVTY	≤ 0.25
KSWY	≤ 0.25

Variant	enrichment ratio
NATY	≤ 0.25
SSTY	11.3
AKWY	≤ 0.25
QETY	≤ 0.25
KSTY	≤ 0.25
TKWY	12.9
METY	3.22
VMNQ	≤ 0.25
KFEC	≤ 0.25
WKRY	≤ 0.25
SIGY	14.3
KYGY	≤ 0.25
TSWY	14.1
LCWY	≤ 0.25
SLGY	1.84
MMWY	≤ 0.25
VGCD	≤ 0.25
FAVQ	≤ 0.25
QAGD	≤ 0.25
NAGQ	≤ 0.25
TPGQ	16
QAVQ	≤ 0.25
MAMQ	≤ 0.25
FAMQ	45
QAMQ	44.4
QGGQ	8.17

Variant	enrichment ratio
QAMV	≤ 0.25
QPGQ	≤ 0.25
QAGQ	24.5
KRHT	≤ 0.25
IASQ	≤ 0.25
FDMR	≤ 0.25
HIEP	≤ 0.25
ITVA	≤ 0.25
SHRP	≤ 0.25
NRKT	≤ 0.25
GQLV	7.76
SALF	9.67
KRAM	≤ 0.25
MDPE	≤ 0.25
EKES	≤ 0.25
ASKA	≤ 0.25
ASSS	11.9
ASSQ	14.5
ASSK	≤ 0.25
ASSR	≤ 0.25
ASHP	≤ 0.25
VWGF	≤ 0.25
SDHM	≤ 0.25
AQDN	≤ 0.25
PECQ	≤ 0.25
IETV	≤ 0.25

Variant	enrichment ratio
GVSF	11.8
GYGF	≤ 0.25
GGGF	≤ 0.25
GVGF	12
GVHF	≤ 0.25
GNSF	1.14
DDND	≤ 0.25
QPHR	≤ 0.25
FDYT	≤ 0.25
YIRR	≤ 0.25
KSWA	≤ 0.25
TSCH	15.8
THHV	≤ 0.25
KSNF	≤ 0.25
KSCH	≤ 0.25
MMWA	≤ 0.25
TSHV	13.7
FSCH	0.442
TSWA	15.4
MMNF	≤ 0.25
TSNF	16.1
KSHV	≤ 0.25
